# Hits are enriched below; roughly 4.6% of the tested compounds scored in any of these assays.
# D1 antagonist: blocks dopamine activation of the human D1 receptor; P21728; HEK293 TREx D1 cells, calcium flux, dopamine EC80; stronger effect = lower value; activity change, negative = inhibition, % at 10 µM; 360,000 tested, 3.2% active; AID 504652; in the data active = activity change below about -30%; note: % is set by controls: 0 for no effect and ±100 for the full control effect
# Target sequence (P21728 whole entry, looked up): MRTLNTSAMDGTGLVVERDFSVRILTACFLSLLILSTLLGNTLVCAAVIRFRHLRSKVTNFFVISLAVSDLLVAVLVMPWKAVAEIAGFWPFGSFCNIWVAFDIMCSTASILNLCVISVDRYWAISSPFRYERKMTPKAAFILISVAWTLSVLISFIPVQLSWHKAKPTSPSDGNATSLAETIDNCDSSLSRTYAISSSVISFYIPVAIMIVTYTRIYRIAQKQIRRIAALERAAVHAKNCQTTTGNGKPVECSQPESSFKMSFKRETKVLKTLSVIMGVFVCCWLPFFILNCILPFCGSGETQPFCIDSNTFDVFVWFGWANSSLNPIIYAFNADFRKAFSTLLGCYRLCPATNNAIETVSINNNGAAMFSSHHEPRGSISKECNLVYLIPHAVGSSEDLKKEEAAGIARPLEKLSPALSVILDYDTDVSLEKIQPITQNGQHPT
#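 HEK293 T-REx cells expressing inducible, force-coupled D1 receptor; no-wash Ca dye, 30–90 min RT. Cmpd → 180 s read at 1 Hz → EC80 DA → 180 s read.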
# TRHR PAM: allosterically enhances the human TRH receptor | P34981 | TRHR cells, fluo-8 calcium fluorescence, EC20 TRH enhancement | enhancement, % at 2 µM | 360,000 tested, 0.66% active | AID 493056; in the data active = enhancement above about 30%; note: 0% is about no effect
#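 TRHR-expressing cells loaded with fluo-8 calcium dye were read kinetically (ex 480/em 530) during compound addition, then stimulated with an EC20 of TRH (10 nM final). Enhancement of the Gq-mediated intracellular calcium response was scored.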
# TRHR ag: TRH receptor (human) agonism; TRHR cells, calcium flux fluo-8, FDSS agonist mode; activation, % at 2 µM; 360,000 tested, 0.18% active; AID 493084; note: 0% is about no effect
#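 Steps: seed TRHR cells overnight; add fluo-8 no-wash Ca dye, RT 30 min–1.5 h; record 10 s baseline; pin-transfer compounds; monitor fluorescence 1 cycle/s for the agonist window. Calcium increases flag candidate agonists.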
# D1 PAM: human D1 dopamine receptor positive modulation | P21728 | HEK293 TREx D1 cells, calcium flux, dopamine EC20 potentiation | potentiation, % at 10 µM | 360,000 tested, 0.036% active; in the data active = potentiation above about 30%; note: 0% is about no effect
# D1 ag: human D1 receptor agonism; activation, % at 2 µM; 360,000 tested, 1% active; P21728; HEK293 T-REx D1 cells, calcium flux, agonist mode; note: 0% is about no effect
#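 Agonism was scored from calcium flux recorded over 180 s (1 read/s) after pintool compound addition, following a 10-cycle baseline. Cells were inducible force-coupled HEK293 TREx D1, plated overnight at 30 C and loaded with no-wash calcium dye.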
# * hit, by the source's call; · = no result given; ! = not confirmed by another sample. Cut-off read from the data, not from the text of the source, unless noted: active = activation above about 30%; inactive = the rest.
SMILES,D1 antagonist,TRHR PAM,TRHR ag,D1 PAM,D1 ag
CCOc1cc(/C=N/NC(=O)c2nn(C)cc2Br)ccc1OCc1ccccc1Cl,7,2,-1,-2,3
Cc1ccc(NC(=O)COc2ccccc2CNC(C)(C)CC(C)(C)C)cc1,-6,6,2,-5,62*
O=C(O)CN1C(=O)/C(=C/c2ccc(-c3cccc(Cl)c3)o2)SC1=S,13,32*,2,10,5
CCN(C(=O)COC(=O)c1cc(S(=O)(=O)N2CCOCC2)ccc1F)C1CCS(=O)(=O)C1 (stereo not given),1,4,0,-9,3
CN1CCN(C(=O)CCCN2C(=O)/C(=C/c3ccccc3)SC2=S)CC1,-30,2,1,-14,7
COc1ccc(OCC(O)CNC(C)c2ccccc2)cc1 (stereo not given),-4,7,2,1,18
O=C(CNC(=O)c1cccs1)Nc1ccc(N2CCOCC2)cc1,8,5,0,·,5
COc1ccc(Cl)cc1NC(=O)C(=O)NCc1ccncc1,-38*,28,-2,-13,2
O=[N+]([O-])c1ccccc1CN1CCN(Cc2c[nH]c3ccccc23)CC1,-30*,20,2,-10,19
COC(=O)/C=C1\SC(=Nc2ccc(Cl)c(Cl)c2)NC1=O,10,1,0,0,2
CCN1/C(=C/C=C/C=C/C=C/c2sc3ccccc3[n+]2CC)Sc2ccccc21,0,32*,1,2,0
CC(=O)c1ccc(NS(=O)(=O)c2c(C)cc(C)cc2C)cc1,-5,3,0,-1,4
Cc1ccc(NC(=O)CN2C(=O)CCSc3ccc(S(=O)(=O)N4CCCC4)cc32)cc1C,-10,-6,-1,-3,2
CCCCN(C)CCCNC(=O)Cn1ncc2c3ccccc3n(Cc3cc(C)ccc3C)c2c1=O,0,4,-2,-1,96*
O=C(NCc1ccccn1)c1cc(Cl)ccc1OCc1ccccc1,5,-9,0,-3,3
O=C1C(=O)N(C2CCCC2)C(=O)N1Cc1c(F)cccc1Cl,1,-2,0,-2,1
CCCn1c(=O)c(C(=O)NNC(=O)c2ccccc2[N+](=O)[O-])c(O)c2ccccc21,-6,1,0,-16,2
Nc1nc(CSc2nnnn2-c2ccccc2)nc(N2CCCc3ccccc32)n1,-13,2,1,-2,5
O=S(=O)(Nc1cccc2ccccc12)c1ccccc1,-21,0,1,12,1
Cn1cccc1/C=C1/SC(=S)N(CC(=O)O)C1=O,-15,15,2,-4,12
CC(C)CNC(=O)CC(c1ccccc1)c1ccccc1,3,-3,-2,12,1
Cn1c([N+](=O)[O-])cnc1N1CCN(c2nncs2)C1=O,6,9,0,-5,1
Cc1nc2c(Cl)cccc2c2c1CC(CBr)O2 (stereo not given),-31*,-6,-1,-2,1
Fc1ccc(CNCCCSc2nnnn2-c2ccccc2)cc1,-43*,6,-1,5,161*
O=C(Nc1ccccc1O)c1ccc(NC(=O)C2CC2)cc1,-33*,0,0,-5,0
SMILES,D1 antagonist,TRHR PAM,TRHR ag,D1 PAM,D1 ag
CCOC(=O)c1sc2cc([N+](=O)[O-])cc(SCC(C)C)c2c1N,18,-1,14,-4,55*
O=C(NCCc1ccc(Cl)cc1)c1cc(-c2ccncc2)nc2ccccc12,-7,-4,0,-11,1
COc1ccc(C(=O)NC2(C(F)(F)F)C(=O)N(Cc3ccco3)C3=C2C(=O)CC(C)(C)C3)cc1OC (stereo not given),20,6,-1,10,2
Cc1nn(Cc2ccccc2Cl)c2sc(C(=O)Nc3ccccc3N3CCOCC3)cc12,-38*,2,0,-4,3
COC(=O)c1ccc(NC(=O)n2ncc3c(C)cccc32)cc1,-70*,5,1,6,2
CC(NC(=S)Nc1cccc(C(F)(F)F)c1)C(C)(C)C (stereo not given),-35*,-3,0,-9,18
COc1ccc2c(c1OC)C(=O)N1c3ccccc3SC21 (stereo not given),-4,39*,0,2,1
CC(=NCc1ccco1)c1c(C)[nH]n(-c2nc3ccccc3s2)c1=O,-66*,-18,0,-7,-1
O=C(Nc1ccc(Cl)cc1)c1ccc(OCC2CCCO2)cc1 (stereo not given),-66*,16,0,-4,4
Cn1c(=O)c2c(ncn2Cc2ccccc2)n(C)c1=O,4,-4,1,5,3
CN(Cc1nc(Cc2ccccc2F)no1)Cc1cccc2ncccc12,-40*,1,0,-6,13
COc1cc(N2C(=O)c3ccccc3C2=O)c(Cl)cc1C(=O)OCC(=O)NCc1ccco1,-11,-5,-1,-3,4
C/C(=N\OCC(=O)OCC(=O)NC(=O)c1ccccc1)c1ccc2c(c1)OCO2,-40*,-2,1,1,3
CCCC(CCC(=O)Nc1ccc(C(=O)OC)cc1)C(=O)O (stereo not given),-3,3,1,-1,0
CC1=C(C(N)=O)C(c2ccccc2)n2nc(-c3cccs3)nc2N1 (stereo not given),0,-8,2,·,6
O=c1cc(N2CCc3ccccc3C2)[nH]c(=O)n1-c1ccc(Cl)cc1,6,-12,0,-2,0
CCOc1cc(C)c(S(=O)(=O)Nc2ccc3cn[nH]c3c2)cc1C,-13,2,0,3,33*
O=[N+]([O-])C(C1CCS(=O)(=O)C1)C1CCS(=O)(=O)C1 (stereo not given),-33*,4,0,-4,1
CCCc1nc2ccccc2n1CC(O)COc1ccc(NC(C)=O)cc1 (stereo not given),-34*,7,0,-4,3
COc1ccccc1CNC(=O)C1CCN(S(=O)(=O)c2cccc3nonc23)CC1,2,0,0,-1,-4
O=C(COC(=O)CCc1c[nH]c(=O)[nH]1)Nc1ccccc1,2,4,0,5,-1
Cc1ccc2ncnc(Nc3cccc([N+](=O)[O-])c3)c2c1,-3,0,0,-9,2
Cc1ccc(Nc2nc(-c3c(C)nc4ccccn34)cs2)cc1,-48*,-9,-1,-6,2
CCCn1nnnc1-c1ccc(Cl)cc1,5,5,0,5,0
